Data reported in the supplement of paper PMC10849652.
Of roughly 8,800 targets only a part is listed; those with a hit were picked by preference. About 0.5% of all pairs of compound and target were hits. A number with no mark means an inactive call.

compound: NCC(=O)Nc1ccc(-n2nc(C(F)(F)F)cc2-c2ccc3c(ccc4ccccc43)c2)cc1; experiment: log2 fold change, soluble protein after heating vs DMSO (PISA); higher = thermal stabilisation; K562 lysate, 10 uM; active = over 0.2 and 3.5 SD of the protein, either way, in both replicates (recomputed)
In short: (§1)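 Soluble protein was defined as the supernatant remaining after 21,000xg for 90 min, following pooling of heated aliquots and adjustment to 0.5% NP-40 at 4°C. Before that, crude K562 extract at 1 mg/mL protein in PBS pH 7.4 with 1 mM MgCl2 was treated with 10 μM compound for 30 min and heated for 3 min across 48°C-58°C. Quantification used TMTpro 16plex LC-MS/MS with channel sums equalised, and values are log-two fold changes in thermal stability relative to solvent controls from duplicates.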

Chain of UniProt Q86VV8 (Q86VV8 whole entry, looked up): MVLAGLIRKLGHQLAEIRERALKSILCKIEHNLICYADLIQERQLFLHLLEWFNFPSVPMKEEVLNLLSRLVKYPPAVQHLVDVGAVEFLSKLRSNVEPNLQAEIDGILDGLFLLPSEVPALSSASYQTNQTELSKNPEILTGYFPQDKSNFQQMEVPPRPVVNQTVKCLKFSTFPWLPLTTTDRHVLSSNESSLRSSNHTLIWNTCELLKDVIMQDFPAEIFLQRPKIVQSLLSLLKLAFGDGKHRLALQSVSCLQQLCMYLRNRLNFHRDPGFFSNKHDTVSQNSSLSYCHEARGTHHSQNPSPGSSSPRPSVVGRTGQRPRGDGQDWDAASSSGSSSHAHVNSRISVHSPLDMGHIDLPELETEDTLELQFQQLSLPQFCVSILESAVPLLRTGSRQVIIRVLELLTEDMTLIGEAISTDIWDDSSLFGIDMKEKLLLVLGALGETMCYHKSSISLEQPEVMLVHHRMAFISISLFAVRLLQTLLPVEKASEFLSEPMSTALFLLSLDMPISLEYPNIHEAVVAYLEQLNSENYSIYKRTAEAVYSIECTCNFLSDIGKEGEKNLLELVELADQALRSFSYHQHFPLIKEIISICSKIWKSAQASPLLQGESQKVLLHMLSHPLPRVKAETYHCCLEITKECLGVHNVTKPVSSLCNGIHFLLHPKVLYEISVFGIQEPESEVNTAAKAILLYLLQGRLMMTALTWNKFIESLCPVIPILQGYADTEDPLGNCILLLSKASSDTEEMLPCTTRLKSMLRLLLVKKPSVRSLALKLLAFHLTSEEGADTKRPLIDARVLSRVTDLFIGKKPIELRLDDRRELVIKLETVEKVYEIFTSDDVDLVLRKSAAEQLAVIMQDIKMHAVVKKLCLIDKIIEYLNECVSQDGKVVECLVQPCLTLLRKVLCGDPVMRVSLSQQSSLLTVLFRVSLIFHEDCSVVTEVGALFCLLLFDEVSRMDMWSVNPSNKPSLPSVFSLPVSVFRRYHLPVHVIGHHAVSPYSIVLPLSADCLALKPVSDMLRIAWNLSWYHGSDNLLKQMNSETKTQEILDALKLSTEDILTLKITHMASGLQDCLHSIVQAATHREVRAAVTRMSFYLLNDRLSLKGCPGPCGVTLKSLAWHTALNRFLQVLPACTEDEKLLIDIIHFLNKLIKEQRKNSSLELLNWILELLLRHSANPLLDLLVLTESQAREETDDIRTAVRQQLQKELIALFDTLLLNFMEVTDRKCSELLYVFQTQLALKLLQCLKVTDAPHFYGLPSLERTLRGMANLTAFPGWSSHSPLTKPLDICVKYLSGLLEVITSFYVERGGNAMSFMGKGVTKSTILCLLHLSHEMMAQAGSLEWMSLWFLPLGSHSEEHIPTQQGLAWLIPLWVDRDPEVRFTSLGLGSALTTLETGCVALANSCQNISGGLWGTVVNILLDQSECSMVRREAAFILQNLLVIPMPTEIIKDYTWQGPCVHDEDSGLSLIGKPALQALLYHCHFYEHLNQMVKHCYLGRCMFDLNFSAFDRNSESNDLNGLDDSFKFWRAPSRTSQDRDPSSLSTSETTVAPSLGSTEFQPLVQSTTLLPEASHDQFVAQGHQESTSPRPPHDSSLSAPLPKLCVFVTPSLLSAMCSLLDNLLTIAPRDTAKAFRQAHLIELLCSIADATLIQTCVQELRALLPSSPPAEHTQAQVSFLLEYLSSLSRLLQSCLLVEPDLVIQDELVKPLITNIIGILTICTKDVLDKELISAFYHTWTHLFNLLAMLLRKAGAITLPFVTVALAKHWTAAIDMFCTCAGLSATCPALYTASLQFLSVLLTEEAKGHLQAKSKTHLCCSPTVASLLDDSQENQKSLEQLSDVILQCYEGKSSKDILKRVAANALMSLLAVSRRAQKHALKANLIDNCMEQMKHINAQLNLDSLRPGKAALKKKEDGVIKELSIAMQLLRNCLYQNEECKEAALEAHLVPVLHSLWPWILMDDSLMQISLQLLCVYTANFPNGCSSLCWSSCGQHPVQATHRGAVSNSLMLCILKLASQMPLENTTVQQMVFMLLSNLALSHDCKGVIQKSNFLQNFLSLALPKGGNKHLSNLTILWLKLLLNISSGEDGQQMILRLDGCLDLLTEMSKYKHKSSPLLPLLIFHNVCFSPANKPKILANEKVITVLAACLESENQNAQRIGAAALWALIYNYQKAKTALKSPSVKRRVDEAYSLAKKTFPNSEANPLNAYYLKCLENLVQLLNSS
Chain of UniProt Q9BUV8 (Q9BUV8 whole entry, looked up): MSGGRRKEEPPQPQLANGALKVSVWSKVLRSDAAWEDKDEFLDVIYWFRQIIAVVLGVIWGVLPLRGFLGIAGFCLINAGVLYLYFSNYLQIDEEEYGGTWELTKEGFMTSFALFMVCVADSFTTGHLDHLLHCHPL
Chain of UniProt Q5TBB1 (Q5TBB1 whole entry, looked up): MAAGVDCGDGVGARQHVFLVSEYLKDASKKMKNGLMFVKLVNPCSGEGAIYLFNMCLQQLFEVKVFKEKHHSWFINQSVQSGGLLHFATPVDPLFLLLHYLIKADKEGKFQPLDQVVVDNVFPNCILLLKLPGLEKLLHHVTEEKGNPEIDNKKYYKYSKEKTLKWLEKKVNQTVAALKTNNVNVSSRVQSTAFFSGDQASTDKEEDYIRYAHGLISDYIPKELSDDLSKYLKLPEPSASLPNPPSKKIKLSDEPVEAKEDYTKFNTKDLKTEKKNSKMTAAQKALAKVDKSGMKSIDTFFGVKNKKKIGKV
Chain of UniProt Q15287 (Q15287 whole entry, looked up): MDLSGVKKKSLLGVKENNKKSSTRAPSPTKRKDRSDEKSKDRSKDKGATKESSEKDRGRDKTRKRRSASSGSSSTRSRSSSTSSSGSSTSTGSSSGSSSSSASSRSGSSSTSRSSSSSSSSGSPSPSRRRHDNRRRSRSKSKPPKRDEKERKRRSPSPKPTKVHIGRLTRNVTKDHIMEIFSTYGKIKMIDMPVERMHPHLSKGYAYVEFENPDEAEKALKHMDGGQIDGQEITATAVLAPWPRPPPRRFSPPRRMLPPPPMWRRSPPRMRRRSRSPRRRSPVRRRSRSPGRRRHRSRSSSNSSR
Chain of UniProt P18754 (P18754 whole entry, looked up): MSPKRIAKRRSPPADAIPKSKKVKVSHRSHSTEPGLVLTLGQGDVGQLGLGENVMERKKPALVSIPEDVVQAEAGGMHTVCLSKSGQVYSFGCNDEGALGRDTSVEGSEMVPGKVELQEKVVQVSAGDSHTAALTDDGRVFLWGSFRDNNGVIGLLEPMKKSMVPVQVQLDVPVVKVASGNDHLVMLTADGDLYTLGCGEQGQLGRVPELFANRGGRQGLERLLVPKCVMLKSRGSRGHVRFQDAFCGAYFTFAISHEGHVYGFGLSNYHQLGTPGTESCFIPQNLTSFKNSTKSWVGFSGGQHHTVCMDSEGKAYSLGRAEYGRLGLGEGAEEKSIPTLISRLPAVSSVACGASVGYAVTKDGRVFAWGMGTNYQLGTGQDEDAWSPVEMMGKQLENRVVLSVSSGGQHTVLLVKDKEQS
Chain of UniProt Q9UQR0 (Q9UQR0 whole entry, looked up): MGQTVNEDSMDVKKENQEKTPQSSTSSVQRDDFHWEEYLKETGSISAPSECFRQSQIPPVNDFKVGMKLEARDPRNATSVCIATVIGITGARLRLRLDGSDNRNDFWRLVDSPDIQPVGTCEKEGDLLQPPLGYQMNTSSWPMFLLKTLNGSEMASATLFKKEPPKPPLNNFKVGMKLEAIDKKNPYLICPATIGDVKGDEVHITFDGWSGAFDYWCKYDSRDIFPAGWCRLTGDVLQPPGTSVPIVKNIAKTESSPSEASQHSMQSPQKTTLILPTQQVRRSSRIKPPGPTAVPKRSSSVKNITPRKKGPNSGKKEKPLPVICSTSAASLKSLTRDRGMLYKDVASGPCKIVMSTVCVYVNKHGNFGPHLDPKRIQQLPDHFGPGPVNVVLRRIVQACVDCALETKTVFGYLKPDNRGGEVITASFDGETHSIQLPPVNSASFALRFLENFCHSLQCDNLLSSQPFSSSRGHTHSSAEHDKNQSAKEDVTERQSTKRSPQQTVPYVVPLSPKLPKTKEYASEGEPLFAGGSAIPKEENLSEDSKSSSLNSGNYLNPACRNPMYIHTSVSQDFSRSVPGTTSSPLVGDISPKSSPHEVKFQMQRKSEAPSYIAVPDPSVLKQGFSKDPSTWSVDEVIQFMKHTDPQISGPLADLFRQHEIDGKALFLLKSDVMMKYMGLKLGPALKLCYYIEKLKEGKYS
Chain of UniProt Q99643 (Q99643 whole entry, looked up): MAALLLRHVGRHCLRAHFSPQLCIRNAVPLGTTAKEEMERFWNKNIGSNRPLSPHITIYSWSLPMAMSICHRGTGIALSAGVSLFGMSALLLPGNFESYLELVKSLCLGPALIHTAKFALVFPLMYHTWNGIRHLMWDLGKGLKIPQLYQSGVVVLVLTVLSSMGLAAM
Chain of UniProt Q9Y6B6 (Q9Y6B6 whole entry, looked up): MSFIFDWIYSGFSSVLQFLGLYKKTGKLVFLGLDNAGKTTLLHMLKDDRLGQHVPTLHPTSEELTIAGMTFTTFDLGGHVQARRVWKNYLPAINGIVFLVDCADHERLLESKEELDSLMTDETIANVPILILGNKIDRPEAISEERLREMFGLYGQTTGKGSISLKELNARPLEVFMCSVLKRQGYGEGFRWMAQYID
Chain of UniProt Q9UL25 (Q9UL25 whole entry, looked up): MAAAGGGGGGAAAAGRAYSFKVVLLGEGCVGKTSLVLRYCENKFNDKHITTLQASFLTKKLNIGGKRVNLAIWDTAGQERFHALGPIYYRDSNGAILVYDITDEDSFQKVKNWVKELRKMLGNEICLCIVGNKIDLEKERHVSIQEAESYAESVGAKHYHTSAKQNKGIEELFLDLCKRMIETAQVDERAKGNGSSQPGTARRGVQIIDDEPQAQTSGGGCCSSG
Chain of UniProt Q7L0Q8 (Q7L0Q8 whole entry, looked up): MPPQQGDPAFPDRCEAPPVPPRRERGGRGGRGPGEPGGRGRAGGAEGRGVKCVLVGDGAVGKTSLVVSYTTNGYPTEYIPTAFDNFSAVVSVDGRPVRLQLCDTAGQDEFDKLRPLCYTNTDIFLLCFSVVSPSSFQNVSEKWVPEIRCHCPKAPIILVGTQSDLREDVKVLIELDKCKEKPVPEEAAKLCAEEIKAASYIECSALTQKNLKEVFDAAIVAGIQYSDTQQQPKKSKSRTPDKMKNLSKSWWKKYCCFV

| Target | log2 fold change |
| --- | --- |
| RHOU (UniProt Q7L0Q8) | 0.019 |
| RUFY2 isoform 1 (UniProt Q8WXA3) | -0.009 |
| RBM8A (UniProt Q9Y5S9) | -0.113 |
| RAB21 (UniProt Q9UL25) | 0.017 |
| RHBDD1 (UniProt Q8TEB9) | -0.162 |
| RPL36AL (UniProt Q969Q0) | -0.056 |
| RFC5 (UniProt P40937) | 0.019 |
| SDHC (UniProt Q99643) | -0.046 |
| QSER1, A0A3B3IRW6 | -0.013 |
| RTTN (UniProt Q86VV8) | -0.14 |
| SAP30 (UniProt O75446) | 0.001 |
| RCC1 isoform 2 (UniProt P18754) | 0.009 |
| RNPS1 (UniProt Q15287) | -0.014 |
| SAR1B (UniProt Q9Y6B6) | -0.083 |
| RNASEH2B (UniProt Q5TBB1) | -0.016 |
| RNF213, A0A0A0MTC1 | 0.022 |
| RAD17 (UniProt O75943) | -0.044 |
| ROCK1 (UniProt Q13464) | 0 |
| SCML2 (UniProt Q9UQR0) | -0.099 |
| RAB5IF isoform 5 (UniProt Q9BUV8) | -0.039 |

compound: O=C(CCCCCCC(=O)Nc1ccccc1)NO [vorinostat]; experiment: as above
In short: as §1

| Target | log2 fold change |
| --- | --- |
| RAD54L (UniProt Q92698) | -1.06 (active) |
| RHOU (UniProt Q7L0Q8) | -0.116 |
| RNPC3 (UniProt Q96LT9) | -0.488 (active) |
| RBM8A (UniProt Q9Y5S9) | 0.103 |
| RNF24 isoform 2 (UniProt Q9Y225) | 0.918 (active) |
| RYR1 (UniProt P21817) | 0.066 |
| RAB21 (UniProt Q9UL25) | -0.235 |
| SERAC1 (UniProt Q96JX3) | 0.236 |
| RPL36AL (UniProt Q969Q0) | 0.124 |
| RFC5 (UniProt P40937) | -0.492 (active) |
| SDHC (UniProt Q99643) | -0.196 |
| SCNM1 (UniProt Q9BWG6) | -0.13 |
| RXRA (UniProt P19793) | -0.154 |
| RNF17 (UniProt Q9BXT8) | -0.016 |
| QSER1, A0A3B3IRW6 | -0.236 (active) |
| RTTN (UniProt Q86VV8) | -0.607 (active) |
| RCC1 isoform 2 (UniProt P18754) | -0.381 (active) |
| ROBO2 isoform 3 (UniProt Q9HCK4) | 0.136 |
| RNPS1 (UniProt Q15287) | 0.02 |
| SAR1B (UniProt Q9Y6B6) | 0.155 |
| RNASEH2B (UniProt Q5TBB1) | -0.377 (active) |
| RNF213, A0A0A0MTC1 | -0.381 (active) |
| ROCK1 (UniProt Q13464) | -0.211 (active) |
| SCML2 (UniProt Q9UQR0) | -0.243 (active) |
| RAB5IF isoform 5 (UniProt Q9BUV8) | -0.039 |
